Among the data in PubChem BioAssay (NCI) are growth values, retold here.

SMILES strings stand for the structures. Compounds without any hit were thinned out: in the full panel of roughly 83,000, 20% have a hit.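 Step 1: grow cells in 96-well plates. Step 2: add test compound at a single concentration. Step 3: incubate 48 h. Step 4: record percent growth.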 Values without a mark were called inactive. Active and inactive are the calls of the source. Rule for the calls: active = growth percent below 10; inactive = the rest.

This test has as its system HL-60(TB) leukemia. The test can be described thus: NCI-60 one-dose screen, 48 h (100 = growth as untreated, 0 = no growth, -100 = all killed). As to conditions: 10 µM unless noted.
As to `CC(=O)Nc1cccc(Nc2nccc(N[C@@H](C)c3ccccc3)n2)c1`, the growth was 5.18% (active).
Under `CCCS(=O)(=O)N1CCCC(C(=O)Nc2nc3ccc(NC(=O)c4ccc(F)c(OC)c4F)cc3s2)C1` (centres undefined) stands 27.3%; under `COc1ccc2[nH]c(=O)c(CSc3cccc(N)c3)cc2c1`, 51.3%; under `N/C(=N\c1nc2ccccc2s1)NC(=O)Nc1ccc(Cl)cc1Cl`, -66% (active).
The figure for `COc1cc2cc(C(=O)N3C[C@@H](CCl)c4c3cc(OC(=O)N(CCC(=O)N3CCN(C)CC3)C3CCCCC3)c3ccccc43)[nH]c2c(OC)c1OC` is -55.9% (active); for `COC(=O)c1cc(C(=O)CBr)n2c1ccc1c3ccccc3ccc12` it is 49.3%.
The figure for `COc1cccc2nc(Nc3cccc(NC(=O)c4ccc(CN5CCN(C)CC5)c(C(F)(F)F)c4)c3)ccc12` is -53.1% (active); for `O=c1[nH]n(C(=S)N/N=C/c2ccccc2Cl)c(=O)c2ccccc12` it is -6.48% (active).
Turning to `O=C(c1ccc(O)cc1)C1[C@H](c2ccc(Cl)cc2)[C@@H](c2ccccc2)NC12C(=O)Nc1ccc(Br)cc12` (some centres undefined), the growth was -33.9% (active).
Under `C/C(=C\CC/C=C(\C)CC/C=C(\C)CC[C@@H](O)C(C)(C)O)CC/C=C(\C)CC[C@@H](O)C(C)(C)O` stands -49.3% (active); under `CN(C)CCn1c2ccccc2c2nc3cc4ccccc4cc3nc21`, -51.2% (active); under `COc1ccc(Nc2nnc(-c3c[nH]c4ccccc34)o2)cc1`, 29.8%.
As to `O=C(CN1C(=O)/C(=C/c2ccccc2F)SC1=S)N1CCOCC1`, the growth is 82.5%.
The figure for `OCc1[nH]nc2cc(Nc3ncc4ccc(Br)c(OC5CCC(O)CC5)c4n3)ccc12` (centres undefined) is -40.1% (active); for `Fc1ccc(/C=C/c2nc3ccccc3n3c(-c4ccc(Cl)cc4)nnc23)cc1` it is 3.61% (active).
On to `O=C(N=Nc1c(O)[nH]c2ccc(Br)cc12)c1ccc2nc(-c3ccc(Cl)cc3)[nH]c2c1`, for which the growth was 20.9%.
The figure for `Cc1cc(=O)oc2cc(OCC(O)CNN3C(=O)c4cccc5c(N6CCN(C)CC6)ccc(c45)C3=O)ccc12` (centres undefined) is 113%; for `CCCCCCCCc1ccc(C(=O)Nc2cccc(O)c2)cc1` it is 56.5%.
The figure for `O=C(Cn1c2c(sc1=O)[C@H]1[C@@H](O)[C@@H](O)[C@H](O)[C@@H]1CS2)N1CCOCC1` is 109%; for `Cc1ccccc1[C@H]1C(C(=O)c2ccc(Cl)cc2)C2(N[C@@H]1c1ccccc1)C(=O)Nc1ccccc12` (some centres undefined) it is -18.1% (active); for `CSc1ccc(C(=O)Nc2ccc3nnn(/C(C#N)=C/c4ccccn4)c3c2)cc1` it is 6.83% (active).
The figure for `N#Cc1c(-c2ccccc2Cl)cc(-c2ccc3ccccc3c2)[nH]c1=O` is 71.9%; for `CC1=C(C(=O)OC(C)C)C(c2ccc(O)cc2)NC(=O)N1` (centres undefined) it is 90.2%; for `COc1ccc(NC(=O)Cn2c(/C=C/c3cccc(OC)c3)nc3ccccc3c2=O)cc1` it is 94.6%.
As to `CN1CCN(C(=O)CCN(C(=O)Oc2cc3c(c4ccccc24)[C@H](CCl)CN3C(=O)c2cc3cc(OCCCN4CCC4)ccc3[nH]2)[C@H]2CCSSC2)CC1`, the growth is -56.7% (active).
For the compound `O=C(/C=C/Nc1ccc2oc(=O)ccc2c1)c1cc2cc(Br)ccc2oc1=O`, the growth is 131%.
The figure for `Cc1cc(=O)oc2cc(OCCOc3ccc(/C=C/C(=O)Nc4ccccc4N)cc3)ccc12` is 0.0457% (active); for `O=C(Cn1c(/C=C/c2ccccc2)nc2ccccc2c1=O)Nc1ccccc1` it is 64.7%; for `CC1(c2cc3cc(Cl)ccc3oc2=O)NC(=O)c2c(/C=C/C(=O)OC3CC4CCC3(C)C4(C)C)cccc2N1` (centres undefined) it is 29%.
Under `COc1cc(NC(=O)c2cccc(C3CCc4c(cc(OC)c(OC)c4OC)O3)c2)cc(OC)c1OC` (centres undefined) stands 4.25% (active).
Under `CN(C)c1nc(NCCNS(=O)(=O)c2ccc(C(=O)/C=C/c3ccc(Cl)cc3)cc2)nc(Nc2ccc(F)cc2)n1` stands -42.7% (active); under `Cc1ccc(-c2ccc(SCC(=O)Nc3ccc(Cl)c(C(F)(F)F)c3)nn2)cc1`, -22.3% (active).
Consider `CCOC(=O)c1ccc(NC(=S)NC(=O)c2cccc(NC(=O)c3ccc(C)cc3)c2)cc1`, for which the growth is 102%.
The figure for `Cc1ccccc1NC(=O)c1cccc(NC(=O)CCl)c1` is 19%.
On to `COc1ccc2[nH]c(=O)c(CSc3nccc(-c4ccc(OC)c(OC)c4)n3)cc2c1`, for which the growth was 16.9%.
Under `O=C(NNc1ccccc1)n1c(=O)c2ccccc2c(=O)n1-c1ccccc1` stands 82.7%.
The figure for `CCOc1ccccc1[C@H]1C(C(=O)c2ccc(Cl)cc2)C2(N[C@@H]1c1ccccc1)C(=O)Nc1ccc(Cl)cc12` (some centres undefined) is 18.2%.
As to `COc1ccc(NC(=O)[C@H](CO)NC(=O)OC(C)(C)C)cc1C(=O)Nc1cccc(C2CC(=O)c3c(cc(OC)c(OC)c3OC)O2)c1` (some centres undefined), the growth was 58.1%.
The figure for `Cn1cc(-c2cc(N)n3nc(-c4c[nH]c5ccc(Br)cc45)cc3n2)c2cc(Br)cnc21` is -44.2% (active).
